hcDAF12 agonist – H. contortus DAF-12 activation, primary screen; HEK293 hcDAF-12 lit1-tk-luc reporter, luminescence; 0% DMSO, 100% Δ7-dafachronic acid; activation, % at 6.8 µM; actives 1.4% (n = 370,000);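 active = activation above the mean of all tested compounds plus 3 SD, cut at about 5.5% in these data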;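 also: 100% = response to 3 µM Δ7-dafachronic acid high control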
DAX1 inh-1 – inhibitors of DAX1 repression of SF-1 activated StAR promoter; HEK293T StAR-luciferase reporter, SF-1/DAX-1 repression relief; inhibition, % at 6.8 µM; actives 1.1% (n = 370,000); AID 652010;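 active = inhibition above the mean over all tested compounds plus 3 SD, cut at about 3.6% in these data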;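 also: 0% = DAX-1 cells with DMSO and 100% = cells lacking DAX-1 with DMSO; higher inhibition means more luminescence from relief of DAX-1 repression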
SMARCA2 activ – SMARCA2 function activation, primary screen; MG213 cells, MMTV-luciferase reporter, dexamethasone, overnight; activation, % at 9.1 µM; actives 1% (n = 370,000); in the data active = activation above about 7.8%;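 also: 0% = vehicle wells and 100% = reference activator wells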
DAX1 inh-2 – NR0B1 (DAX1) inhibition; P51843; HEK293 Gal4-DAX1 luciferase reporter, luminescence; inhibition, % at 6.75 µM; actives 0.99% (n = 340,000);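 active = inhibition above the mean over all tested compounds plus 3 SD, cut at about 4.2% in these data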;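 also: 0% = DAX1-transfected cells with DMSO and 100% = empty-vector control cells with DMSO; inhibition shows as a rise in luminescence from relieved DAX1 repression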
ssDAF-12 act – activates DAF-12 receptor from parasite S. stercoralis | actives 1% (n = 370,000) | AID 652126 | activation, % at 6.8 µM | HEK293 ssDAF-12/GRIP1 lit1-tk-luc reporter, luminescence; % of 3 µM dafachronic acid response;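 active = activation above the mean over all tested compounds plus 3 SD, cut at about 0.9% in these data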;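 also: 0% = DMSO-only wells and 100% = 3 µM delta7-dafachronic acid wells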
hgDAF-12 ag – activates the H. glycines DAF-12 receptor ligand-binding domain; actives 1.8% (n = 370,000); HEK293 GAL4-hgDAF12 UAS-luciferase reporter, agonist luminescence; normalized to butyrate control; AID 687014; activation, % at 6.8 µM;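 active = activation above a cutoff set at the mean of all screened compounds plus 3 SD, cut at about 10% in these data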;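 also: 0% = DMSO wells and 100% = sodium butyrate wells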
hgDAF12 conf – hgDAF-12 agonism, confirmation assay; HEK293 GAL4-hgDAF12 luciferase reporter, agonist mode; percent of butyrate response; activation, % at 6.8 µM; shares compounds with hgDAF-12 ag; actives 80% (n = 3,300);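 active = mean activation over triplicate wells above the hit cutoff derived from the earlier primary screen, cut at about 11% in these data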;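 also: 0% = DMSO low control and 100% = 2 mM sodium butyrate high control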
LXRb DAF12 ctr – activates human LXR-beta, counter-screen for DAF-12 agonists; 3,300 tested, under 10 active; activation, % at 6.8 µM; HEK293 Gal4-LXR luciferase reporter, 24 h; shares compounds with hgDAF-12 ag;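 active = mean activation of the triplicate above a set limit carried over from the primary screen, none filed active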
Target sequence (P55055 whole entry, looked up, the tested form may be a part): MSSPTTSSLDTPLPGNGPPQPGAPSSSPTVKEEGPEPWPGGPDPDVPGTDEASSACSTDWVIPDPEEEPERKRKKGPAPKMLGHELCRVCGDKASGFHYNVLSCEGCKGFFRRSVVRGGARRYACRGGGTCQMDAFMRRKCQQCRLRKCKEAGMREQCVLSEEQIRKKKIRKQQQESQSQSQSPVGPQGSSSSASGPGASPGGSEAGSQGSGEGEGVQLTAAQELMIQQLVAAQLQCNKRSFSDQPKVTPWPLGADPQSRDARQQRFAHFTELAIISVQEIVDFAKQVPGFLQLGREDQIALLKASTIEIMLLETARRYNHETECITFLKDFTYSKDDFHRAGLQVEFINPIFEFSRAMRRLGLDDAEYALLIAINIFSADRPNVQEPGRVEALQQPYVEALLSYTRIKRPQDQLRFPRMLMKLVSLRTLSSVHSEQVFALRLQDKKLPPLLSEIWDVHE
An asterisk follows results filed as active; x = no result shown. Compounds with a hit are over-represented: about 4.8% of the library has one in this group of screens.

SMILES	hcDAF12 agonist	DAX1 inh-1	SMARCA2 activ	DAX1 inh-2	ssDAF-12 act	hgDAF-12 ag	hgDAF12 conf	LXRb DAF12 ctr
Cc1ccc2nc(-c3ccc(NC(=O)CN4C(=O)NC(C)(c5ccc(OC(F)F)cc5)C4=O)cc3)sc2c1 (stereo not given)	5.8*	2	-2	-1	0	15*	14*	1
C[C@H]1CN([C@@H](C)CO)C(=O)CCCn2nncc2CO[C@@H]1CN(C)Cc1ccc(Cl)c(Cl)c1	2	0	-3	1	-1	2	x	x
CCOC(=O)Cc1csc(NC(=O)c2ccco2)n1	1	3	5	1	-1	13*	4	0
O=c1c2cc3cc(Cl)ccc3nc2ncn1CCc1ccc(O)cc1	3	1	1	x	0	3	x	x
COc1ccc2nc(NC(=O)c3cccnc3SC)sc2c1	4	2	4	0	-1	17*	14*	0
COC(=O)c1ccc2[nH]c(C)cc(=O)c2c1	2	0	1	1	-1	0	x	x
Cc1cccc(NC(=O)NN(C(=O)c2ccccc2Cl)C(C)(C)C)c1	-1	-1	-1	x	-1	13*	2	0
O=C(NCCc1ccccc1)c1n[nH]c2ccccc12	5.7*	3	2	1	0	15*	13*	1
N/C(CS(=O)(=O)c1ccccn1)=N\OC(=O)c1ccc(Cl)cc1	4	0	0	1	0	3	x	x
CCOc1ccc2nc(NC(=O)CCC(=O)c3cccs3)sc2c1	5	1	7	3	0	13*	15*	1
CC(=O)c1ccc(NC(=O)c2cc3ccccc3o2)cc1	5	3	2	1	1.6*	14*	18*	1
Nc1cc(Cl)ccc1Oc1ccc2ccccc2c1	4	2	-2	1	1	22*	8	0
COc1ccc(/C=C(\C#N)C(=O)Nc2ccccn2)cc1	0	0	0	-1	-1	0	x	x
Cc1occc1C(=O)N/N=C/c1ccc(OCc2ccccc2)cc1	4	1	3	3	-1	8	x	x
O=C(COC(=O)c1cc2ccccc2oc1=O)Nc1ccc(F)cc1F	5	2	7	0	0	17*	16*	1
COc1ccccc1C(=O)N/C(=N/c1nc(C)cc(C)n1)Nc1ccccc1	5	1	2	0	0	14*	-2	0
O=C(Nc1ccc(Cl)cc1Cl)O[C@@H]1CC[C@@]23CCCN2C(=O)CCC[C@H]3C1	-1	x	x	x	-2	0	x	x
CS(=O)(=O)N1CCN(c2ccc(NC(=O)c3ccc(Br)o3)cc2)CC1	1	3	3	1	0	7	x	x
O=C1c2ccccc2NC(c2ccccc2)N1/N=C/c1ccccc1 (stereo not given)	5	3	3	1	1	15*	15*	1
N#Cc1c(N)nc(N)nc1Nc1ccc(Br)cc1	4	2	5	3	0	17*	18*	1
Cc1cc(C(=O)CN2CCC(C)CC2)c(C)n1-c1ccc(F)cc1	1	3	6	1	0	14*	13*	1
O=C(c1cc(Cl)cc(Cl)c1)N1CC[C@H]2[C@H](CCCN2Cc2ccc(F)cc2)C1	-2	-1	-2	x	-1	-1	x	x
COc1cccc(Nc2nc3ccc(OC)cc3s2)c1	3	3	0	2	0	17*	18*	1
c1ccc(CSc2ccc(-c3cccs3)nn2)cc1	3	4.3*	4	1	1	14*	15*	1
Nc1nc2ccc(-c3nc4ccccc4o3)cc2s1	3	3	1	2	1	14*	13*	1
SMILES	hcDAF12 agonist	DAX1 inh-1	SMARCA2 activ	DAX1 inh-2	ssDAF-12 act	hgDAF-12 ag	hgDAF12 conf	LXRb DAF12 ctr
O=C(/C=C/c1cccs1)Nc1ccc([N+](=O)[O-])cc1	5	0	0	0	-1	5	x	x
C/C(=N\N(c1ccccc1)c1ccccc1)c1ccc(O)cc1	-2	0	3	2	-1	-1	x	x
C=C(C)C1CC=C(C)/C(=N/NC(=O)c2ccoc2C)C1 (stereo not given)	5.9*	4.3*	2	3	0	20*	1	0
Nc1ccc(-c2nc3cc([N+](=O)[O-])ccc3o2)cc1	5.7*	3	1	5.7*	1	24*	20*	1
c1ccc2c(c1)CN1C(=N2)COc2ccccc2C1c1nc2ccccc2[nH]1 (stereo not given)	6.0*	4.4*	7	x	2.0*	15*	8	0
Nc1cc(C(=O)c2ccccc2)ccc1[N+](=O)[O-]	-2	0	-1	0	-1	4	x	x
COc1ccccc1NC(=O)CC(=O)c1ccccc1	-2	0	-1	2	-1	0	x	x
Cc1ccc(NC(=S)c2nc3ccccc3[nH]2)cc1	6.5*	3	6	2	1.0*	14*	17*	1
Cc1ccc2nc(-c3ccc(NC(=O)COC(=O)c4ccco4)cc3)sc2c1	4	4.1*	7.9*	2	0	21*	19*	1
CCOC(=O)C1=CCN(S(=O)(=O)c2ccccc2C)C1c1cccc(F)c1 (stereo not given)	-1	-1	1	x	-2	-4	x	x
Cc1ccc2nc(-c3ccc(NC(=O)CSc4nnc(-c5cccc(Cl)c5)n4Cc4ccco4)cc3)sc2c1	6.3*	1	-4	x	0	21*	17*	1
NC(=O)c1ccc(-c2noc(-c3ccccc3F)n2)cc1	5.6*	2	6	-3	0	15*	13*	1
CC1=Nc2ccccc2N=C(NC(=O)c2ccccc2)C1c1ccccc1 (stereo not given)	0	2	-3	3	0	19*	1	0
COc1ccc(C(=O)CSc2nnc(CNC(=O)c3ccccc3)o2)cc1	0	-1	-1	0	-1	-1	x	x
Brc1ccc(-c2csc(N3CCCCCC3)n2)cc1	-3	0	1	2	-2	-1	x	x
Cc1ccc(C(=O)Nc2ccc(Oc3cccc(C(F)(F)F)c3)nc2)cc1	-2	0	-5	0	-1	-2	x	x
COc1ccc(C(=O)NCCSC2CCCCC2)cc1	3	2	7	0	0	16*	11*	0
CC1CCCC(CC(N)=O)CC1 (stereo not given)	-2	0	0	1	-1	1	x	x
COc1ccc2c(c1)CO[C@H]([C@H](O)COC(C)=O)[C@H]2/C=C/c1ccccc1	-2	-1	-3	x	-1	-2	x	x
